Reference: PubChem BioAssay (NCATS)
Results filed as inconclusive are left out. The source made the active and inactive calls. Unless noted, calls follow the shape of the dose curve; as a rule, active = well fitted curve in the direction sought with a large enough effect; inconclusive = small, poorly fitted or top-dose-only effect, or another doubt; inactive = no such curve, though single readings can be large; an effect the other way counts as inactive or inconclusive.

Experiments:
[1] = Cell Viability - BJ (AID 421; calls by dose curve;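 also: potency is read from the fitted curve at half-maximal effect; cells exposed to compound for 40 hours at 37 °C before readout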); conditions: BJ fibroblast viability, qHTS
Procedure, shortened: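 Luminescent ATP signal (CellTiter-Glo, 20 min at room temperature) served as the read-out of viable BJ cells after 40 hours of compound treatment. Responses were scaled between DMSO and 100 uM tamoxifen, and AC50 values were obtained by Hill modeling.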

[2] = Cell Viability - Hek293 (AID 427;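 active = compounds whose dose-response curve shows a full or clear partial loss of cell viability, called from curve shape rather than a numeric limit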;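 also: potency is read from the fitted curve at half-maximal effect; cells exposed to compound for 40 hours at 37 °C before reading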); conditions: qHTS
Procedure, shortened: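 Luminescent ATP read-out (CellTiter-Glo, 20 min RT) after 40 hr compound exposure at 37 °C in complete medium. Signal normalized to DMSO (basal) and 100 uM tamoxifen (100% inhibition); concentration-response fitted with the standard Hill equation to give AC50.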

[3] = Cell Viability - HepG2 (AID 433; calls by dose curve;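 also: potency is read from the fitted curve at half-maximal effect; potency for ATP loss meaning cytotoxicity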); conditions: qHTS
Procedure, shortened: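 ATP luminescence (CellTiter-Glo) after 40 h compound exposure, 37 °C, HepG2, 1500 cells/well, complete medium. Normalized: DMSO = basal, 100 uM tamoxifen = 100% inhibition. AC50 via standard Hill equation.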

[4] = Cell Viability - MRC5 (AID 434; calls by dose curve;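 also: potency is read from the fitted curve at half-maximal effect; potency reflects cytotoxicity seen as loss of intracellular ATP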); conditions: MRC5 lung fibroblast viability, qHTS
Procedure, shortened: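 MRC5 normal human lung fibroblasts, 1500 cells/well, exposed to compound for 40 hr at 37 C. Cellular ATP was read by CellTiter-Glo luminescence; data normalized to DMSO and 100 uM tamoxifen, with AC50 from Hill fits.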

[5] = Cell Viability - SK-N-SH (AID 435; calls by dose curve; also: potency is read from the fitted curve at half-maximal effect); conditions: SK-N-SH neuroblastoma cell viability qHTS
Procedure, shortened: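 CellTiter-Glo ATP luminescence, 20 min RT read; cells pre-plated 5 hr, compound 40 hr at 37 °C, 1500 cells/well, complete medium. Normalized DMSO = 0, 100 uM tamoxifen = 100% inhibition; Hill-fit AC50.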

[6] = molecular target: Mitogen-activated protein kinase 10 (Mus musculus) (UniProt Q61831); assay: JNK3 AlphaScreen Assay (AID 530; active = well fitted curve in either direction with a large enough effect, not every such curve was filed as active;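 also: kinase came from lysate of stimulated human HepG2 cells; signal reports phosphorylation of biotinylated GST-cJun 1-79 at Ser73 with 10 µM ATP; % is scaled to controls: 0 for no effect and ±100 for the full control effect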)
Procedure, shortened: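 qHTS format: compounds tested as titrations against IL-1beta/TNF-alpha-activated HepG2 lysate JNK3 with biotin-GST-cJun substrate and 10 uM ATP at room temperature. Loss of anti-phospho-cJun AlphaScreen signal indicates inhibition.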

[7] = Cell Viability - N2a (AID 540); conditions: N2a mouse neuroblastoma cell viability; activity change, negative = cytotoxicity: at 92.2 µM (top of the series);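 also: plate controls were DMSO alone for no effect and tamoxifen control for full effect; nearly all actives have a fitted effect of over 45% in size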
Procedure, shortened: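 First, 1500 N2a cells per well incubate 5 hr at 37 °C; next, compounds are added and incubated 40 hr at 37 °C; finally CellTiter-Glo is added and luminescence read after 20 min, with AC50 derived by Hill modeling.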

[8] = Cell Viability - NIH 3T3 (AID 541); conditions: NIH 3T3 cell viability, qHTS; activity change, negative = cytotoxicity: at 92.2 µM (top of the series);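 also: plate controls were DMSO alone for no effect and tamoxifen positive control for full effect; nearly all actives have a fitted effect of over 25% in size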
Procedure, shortened: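 AC50 values reflect concentration-dependent loss of intracellular ATP in NIH 3T3 cells after 40 hr treatment in complete culture medium, quantified by luciferase-based luminescence.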

[9] = Cell Viability - HUV-EC-C (AID 542); also: % is scaled to controls: 0 for no effect and ±100 for the full control effect; nearly all actives have a fitted effect of over 35% in size
Procedure, shortened: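 Decrease in cellular ATP, quantified by luciferase luminescence, reflects toxicity in normal human vascular endothelial HUV-EC-C cells given compound for 40 hr in complete culture medium. Values are AC50s from concentration-response curves.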

[10] = Cell Viability - H-4-II-E (AID 543); also: % is scaled to controls: 0 for no effect and ±100 for the full control effect; nearly all actives have a fitted effect of over 35% in size
Procedure, shortened: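 Here, cytotoxicity is measured in the rat hepatoma line H-4-II-E as loss of intracellular ATP after 40 hr compound treatment, detected by luciferase luminescence.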

[11] = Cell Viability - SH-SY5Y (AID 544); conditions: SH-SY5Y neuroblastoma cell viability; viability change, negative = cytotoxic: at 92.2 µM (top of the series); also: nearly all actives have a fitted effect of over 55% in size
Procedure, shortened: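 Cytotoxicity is scored as a concentration-dependent fall in intracellular ATP in human SH-SY5Y cells treated 40 hr in complete culture medium. Potency is expressed as AC50 from a Hill equation fit.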

[12] = Cell Viability - Renal Proximal Tubule (AID 545); conditions: renal proximal tubule cells viability, primary cells of rat origin; activity change, negative = cytotoxicity: at 91.7 µM (top of the series); also: nearly all actives have a fitted effect of over 40% in size
Procedure, shortened: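 Rat kidney proximal tubule cells, freshly isolated; 1000 cells/well, 5 hr settle, compound 40 hr 37 °C. CellTiter-Glo 20 min RT, luminescence read. AC50 by standard Hill fit.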

[13] = Cell Viability - Mesenchymal (AID 546); conditions: mesenchymal cells viability, qHTS; activity change, negative = cytotoxicity: at 91.7 µM (top of the series);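 also: cells exposed to compound for 40 hours before reading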
Procedure, shortened: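 Human kidney mesenchymal cells from normal renal glomeruli, 1000 cells/well, rested 5 hr at 37 °C, then treated 40 hr at 37 °C in complete medium. Cellular ATP read by CellTiter-Glo luminescence; AC50 from Hill-equation fits.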

[14] = Cellular Toxicity (caspase-3) HepG2 (AID 654);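 also: cells exposed to compound for 16 hours before reading; 0% = DMSO alone and 100% = caspase signal from 100 µM tamoxifen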
Procedure, shortened: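 qHTS, HepG2, 1500 cells/well, complete medium; cpd 16 h 37 °C; Caspase-Glo 3/7, 20 min RT; lum. Norm: DMSO vs 100 uM tamoxifen; AC50 Hill fit.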

[15] = Cellular Toxicity (caspase-3) Jurkat (AID 655); conditions: Jurkat caspase-3 activation, luminescence; caspase-3 activation: at 92.2 µM (top of the series), DMSO = 0%, tamoxifen = 100%;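 also: cells exposed to compound for 16 h at 37 °C before reading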
Procedure, shortened: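 Luminescent caspase-3/7 readout (aminoluciferin substrate cleavage) in human T-cell leukemia Jurkat cells after 16 hr compound exposure. Concentration-response normalized to DMSO and 100 uM tamoxifen; AC50 by standard Hill equation.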

[16] = Cellular Toxicity (caspase-3) BJ (AID 658); conditions: Potency: caspase-3 activation;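 also: 0% = DMSO basal and 100% = 10 µM staurosporine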
Procedure, shortened: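 BJ human foreskin fibroblasts, 1000 cells/well, treated 16 hours at 37 °C in complete medium; caspase 3/7 activity by Caspase-Glo luminescence after 1 hr at room temperature. Normalized to DMSO and 10 uM staurosporine; AC50 from Hill fits.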

[17] = Cellular Toxicity (caspase-3) Mesangial (AID 660); conditions: mesangial cells, normalized: DMSO 0%, 100 µM tamoxifen 100%; at 91.7 µM (top of the series);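 also: combined caspase 3 and 7 activity read by Caspase-Glo luminescence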
Procedure, shortened: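 Concentration-response qHTS: compound-induced rise in caspase 3/7 luminescence in human mesangial cells after 16 h, normalized to DMSO and 100 uM tamoxifen controls.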

[18] = Cellular Toxicity (caspase-3) SK-N-SH (AID 661); conditions: SK-N-SH caspase-3 activation, qHTS; caspase-3 activation: at 91.7 µM (top of the series), DMSO as zero, staurosporine as full;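 also: 0% = DMSO basal and 100% = 10 µM staurosporine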
Procedure, shortened: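 Caspase 3/7 activation is measured as a luminescence increase from aminoluciferin released by substrate cleavage in SK-N-SH cells after 16 hr compound treatment; values are AC50 from concentration-response curves.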

[19] = Cellular Toxicity (caspase-3) H-4-II-E (AID 663); conditions: H-4-II-E rat hepatoma; Potency: caspase-3 activation; caspase-3 activation: at 92.2 µM (top of the series), scaled: DMSO 0%, 100 µM tamoxifen 100%;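 also: cells exposed to compound for 16 hr before readout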
Procedure, shortened: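 Rat hepatoma H-4-II-E cells (1500/well) plated 5 hr, then exposed to compound titrations for 16 hr at 37 °C. Caspase-Glo 3/7 luminescence read after 20 min at RT; data normalized to DMSO and 100 uM tamoxifen, AC50 from Hill fits.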

[20] = Cellular Toxicity (caspase-3) NIH 3T3 (AID 666);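 also: 0% = DMSO basal and 100% = 100 µM tamoxifen stimulation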
Procedure, shortened: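 Concentration-response qHTS in NIH 3T3 mouse fibroblasts scores caspase-3/7 activation as rising luminescence after 16 hr compound exposure. Signals are scaled between DMSO-only and 100 uM tamoxifen.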

[21] = Cellular Toxicity (caspase-3) Renal Proximal Tubule (AID 667);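 also: cells exposed to compound for 16 hours at 37 °C before detection; 0% = DMSO basal and 100% = 10 µM staurosporine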
Procedure, shortened: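 Luminescent caspase 3/7 signal from peptide-aminoluciferin cleavage measures apoptosis in freshly isolated rat kidney proximal tubule cells after 16 h compound exposure. Concentration-response data are normalized to DMSO and 10 uM staurosporine, and AC50 values come from Hill equation fits.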

[22] = molecular target: Cytochrome P450 3A4 (Homo sapiens) (UniProt P08684); assay: qHTS Assay for Inhibitors and Substrates of Cytochrome P450 3A4 (AID 884); also: % is scaled to controls: 0 for no effect and ±100 for the full control effect; nearly all actives have a fitted effect of over 50% in size
Chain of Cytochrome P450 3A4 (Homo sapiens) (P08684 whole entry, looked up): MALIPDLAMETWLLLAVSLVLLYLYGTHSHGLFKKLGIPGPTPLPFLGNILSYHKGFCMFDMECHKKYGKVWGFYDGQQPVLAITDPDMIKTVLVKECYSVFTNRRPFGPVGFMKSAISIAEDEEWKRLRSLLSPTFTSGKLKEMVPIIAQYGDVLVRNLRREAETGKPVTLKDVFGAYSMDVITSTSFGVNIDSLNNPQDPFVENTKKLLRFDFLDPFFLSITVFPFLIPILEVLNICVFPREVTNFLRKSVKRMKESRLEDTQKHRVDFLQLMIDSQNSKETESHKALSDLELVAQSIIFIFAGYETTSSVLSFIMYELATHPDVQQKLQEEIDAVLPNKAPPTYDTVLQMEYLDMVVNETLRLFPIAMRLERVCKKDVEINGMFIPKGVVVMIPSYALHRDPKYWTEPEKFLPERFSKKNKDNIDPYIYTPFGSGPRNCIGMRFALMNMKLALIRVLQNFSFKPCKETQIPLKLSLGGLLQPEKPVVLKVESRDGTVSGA
Procedure, shortened: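 20 nM human CYP3A4 with 25 uM Luciferin-PPXE (at KM) in 200 mM KPO4, preincubated 10 min with compound; NADPH regeneration started a 60 min RT reaction. Luciferin detected by luminescence, normalized to 57 uM ketoconazole as full inhibition.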

[23] = Cell Viability - LYMP2-001 (AID 921);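 also: 0% = DMSO only and full inhibition = tetraoctylammonium bromide control wells; nearly all actives have a fitted effect of over 70% in size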
Procedure, shortened: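 CellTiter-Glo luminescence (intracellular ATP) after 24 hr compound exposure at 37 C, 2500 lymphoblastoid cells/well in complete medium. AC50 fitted with standard Hill equation; tetraoctylammonium bromide positive control.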

[24] = MultiTox-Fluor Cytotoxicity Assay - LYMP1-001 - Dead Cells (AID 946);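 also: 0% = DMSO and 100% = tetraoctylammonium bromide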
Procedure, shortened: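 AC50 from Hill fit of concentration-response; data normalized to DMSO (basal) and 15 uM tetraoctylammonium bromide (100%). LYMP1-001 lymphoblastoid cells, 2500/well, 16 hr compound at 37 C; dead-cell protease fluorescence, Ex/Em 485/520.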

[25] = MultiTox-Fluor Cytotoxicity Assay - LYMP1-001 - Live Cells (AID 947);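 also: 0% = DMSO only and full inhibition = tetraoctylammonium bromide control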
[26] = Cell Viability - LYMP1-002 - Assay at 16 hr (AID 948);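 also: 0% = DMSO alone and full effect = 92 µM tetraoctylammonium bromide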
Procedure, shortened: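 LYMP1-002 human lymphoblastoid cells, 2500/well; 5 hr 37 C; cpd 16 hr 37 C; CellTiter-Glo 30 min RT; luminescence (ATP). Concentration-response, Hill-fit AC50. Pos ctrl tetraoctylammonium bromide.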

[27] = MultiTox-Fluor Cytotoxicity Assay - LYMP1-002 - Live Cells (AID 955); also: % is scaled to controls: 0 for no effect and ±100 for the full control effect
Procedure, shortened: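 Cytotoxicity in the human lymphoblastoid line LYMP1-002 is measured as loss of live-cell protease activity after 16 h treatment in complete culture medium. AC50 is derived from Hill-equation fits of qHTS concentration-response data.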

[28] = MultiTox-Fluor Cytotoxicity Assay - LYMP1-002 - Dead Cells (AID 960);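 also: 0% = DMSO and 100% = tetraoctylammonium bromide; nearly all actives have a fitted effect of over 60% in size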
Procedure, shortened: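 Acute cytotoxicity in a human lymphoblastoid line is scored as rising dead-cell protease signal after 16 hr exposure at 37 C, measured fluorometrically (485/520).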

[29] = MultiTox-Fluor Cytotoxicity Assay - LYMP1-003 - Dead Cells (AID 961);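 also: 0% = DMSO and 100% = tetraoctylammonium bromide; nearly all actives have a fitted effect of over 70% in size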
Procedure, shortened: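 Human lymphoblastoid LYMP1-003 cells (2500/well) were treated with compounds for 16 hr at 37 C in complete medium. Dead-cell protease release was read by bis-AAF-R110 fluorescence (Ex/Em 485/520). AC50 came from Hill fits, normalized to DMSO and 15 uM tetraoctylammonium bromide.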

[30] = MultiTox-Fluor Cytotoxicity Assay - LYMP1-003 - Live Cells (AID 962);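 also: 0% = DMSO only and full loss = 92 µM tetraoctylammonium bromide; cytotoxic hits lower the live-cell protease signal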
Procedure, shortened: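 Cells plated at 2500 per well and incubated 5 hr; compounds added and incubated 16 hr at 37 C; MultiTox-Fluor reagent added for 60 min at room temperature; fluorescence of liberated AFC measured at 405/510 nm.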

[31] = Cell Viability - LYMP1-003 - Assay at 24 hr (AID 963);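 also: plate controls were DMSO only for no effect and tetraoctylammonium bromide positive control for full effect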
Procedure, shortened: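 Acute toxicity in LYMP1-003 lymphoblastoid cells: 24 hr compound treatment at 37 C, ATP measured with CellTiter-Glo after 30 min at room temperature. AC50 derived by fitting the Hill equation to qHTS titrations.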

[32] = Cell Viability - LYMP1-003 - Assay at 40 hr (AID 964); also: % is scaled to controls: 0 for no effect and ±100 for the full control effect; nearly all actives have a fitted effect of over 60% in size
Procedure, shortened: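 This qHTS cytotoxicity screen treats human lymphoblastoid cells (LYMP1-003) with compounds for 40 hr and quantifies cellular ATP via luciferase luminescence.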

[33] = Cell Viability - LYMP2-003 (AID 965);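 also: cells exposed to compounds for 24 h before reading; 0% = DMSO only and full effect = 92 µM tetraoctylammonium bromide; nearly all actives have a fitted effect of over 50% in size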
Procedure, shortened: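 CellTiter-Glo luminescence (cellular ATP) after 24 h compound exposure at 37 C in complete medium; 2500 cells/well, 5 h settling beforehand. Concentration-response fitted to standard Hill equation for AC50. Tetraoctylammonium bromide served as positive control.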

[34] = Cell Viability - LYMP2-004 (AID 966);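 also: plate controls were DMSO only for no effect and tetraoctylammonium bromide control for full effect; nearly all actives have a fitted effect of over 65% in size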
Procedure, shortened: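 Acute toxicity is scored as a concentration-dependent drop in intracellular ATP, quantified by luciferase luminescence, in human lymphoblastoid cells exposed to compound for 24 hr. AC50 derives from Hill-equation modelling.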

[35] = Cell Viability - LYMP2-005 (AID 967);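 also: plate controls were DMSO only for no effect and 92 µM tetraoctylammonium bromide control for full effect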
Procedure, shortened: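 Steps: seed 2500 LYMP2-005 cells/well, incubate 5 h at 37 C, add compound, incubate 24 h at 37 C, add CellTiter-Glo, wait 30 min at RT, read luminescence. Concentration-response data fitted to Hill equation for AC50.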

[36] = Cell Viability - LYMP2-009 (AID 968);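 also: 0% = DMSO alone and the full-kill end = tetraoctylammonium bromide at 92 µM; nearly all actives have a fitted effect of over 55% in size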
[37] = Cell Viability - LYMP2-011 (AID 969)
Procedure, shortened: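 Acute toxicity is scored as a concentration-dependent drop in intracellular ATP of a human lymphoblastoid line after 24 hr treatment. Values are AC50s modeled with the Hill equation.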

[38] = Cell Viability - LYMP2-013 (AID 970)
Procedure, shortened: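 Acute toxicity was measured in human lymphoblastoid cells (2500/well) exposed to compound titrations for 24 hr, with ATP luminescence (CellTiter-Glo) as read-out and AC50 fitted by Hill equation.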

[39] = Cell Viability - LYMP2-015 (AID 971)
Procedure, shortened: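 Acute toxicity was scored as a concentration-dependent drop in intracellular ATP in lymphoblastoid cells after 24 hr compound exposure in complete medium. Detection used CellTiter-Glo luciferase luminescence.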

[40] = Cell Viability - LYMP2-017 (AID 972)
Procedure, shortened: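 Steps: plate 2500 lymphoblastoid cells per well; incubate 5 hr at 37 C; add compound across a concentration series and incubate 24 hr at 37 C; add CellTiter-Glo and read luminescence after 30 min at room temperature; fit Hill curves for AC50.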

O=Cc1ccc(Cl)c(Cl)c1
inactive: Potency [1] > 92 µM | Potency [2] > 92 µM | Potency [3] > 92 µM | Potency [4] > 92 µM | Potency [5] > 92 µM | Potency [6] | Potency [7] | Potency [8] | Potency [9] | Potency [10] | Potency [11] | Potency [12] | Potency [13] | Potency [14] | Potency [15] | Potency [16] | caspase-3 activation [17] -1.53% | caspase-3 activation [18] 1.15% | caspase-3 activation [19] 0.309% | Potency [20] | outcome [21] | Potency [22] | Potency [23] | Potency [24] | Potency [25] | Potency [26] | Potency [27] | Potency [28] | Potency [29] | Potency [30] | Potency [31] | Potency [32] | Potency [33] | Potency [34] | Potency [35] | Potency [36] | Potency [37] | Potency [38] | Potency [39] | Potency [40]
